Our source for the fold change values is PubChem BioAssay AID1239 (SRMLSC, 2008).

Hit rate of the full screen: of about 190,000 compounds, about 3,100 (1.6%) were called active. The sample holds actives, similar compounds and a random draw of the others, so the mix is not that of the screen. Cut-off read from the data, not from the text of the source: active = fold change above about 3.3; inconclusive = no clear call, values can overlap the other calls; inactive = below that.

This assay is described as follows: activators of NF-kB expression in neurons, primary screen, cell-based, HTS (AID 1239). The conditions noted are these: human neuronal cells, NF-kB reporter expression; at 12.5 µM; hits give high values.
With `O=C1c2ccccc2C(=O)N1CCC(O)C[N+](=O)[O-]` (stereo not drawn), the fold change is 0.98 (inactive). Regarding `COc1cccc2sc(NNC(=O)c3nc4ccccc4s3)nc12`, the fold change was 1.13 (inactive). Consider `CN1CCN(Cc2nc3c(c(=O)n(C)c(=O)n3C)n2Cc2cccc3ccccc23)CC1`, for which the fold change was 3.6 (active). To `O=C(O)c1ccc2c(c1)C(=O)N(c1ccc(/C=C/C(=O)c3ccccc3)cc1)C2=O` belongs 1.2 (inactive); to `COc1cc(/C=N/NC(=O)c2cc(C)n(-c3ccc(F)cc3)c2C)cc(OC)c1O`, 1.02 (inactive).

For the molecule `CC1CN(CCOc2ccccc2[N+](=O)[O-])CC(C)O1` (stereo not drawn), the fold change is 1.22 (inactive). `Cc1ccn(-c2cccc(-n3ccc(C)n3)n2)n1`: the fold change was 3.56 (active). The figure for `CCOc1nc(-c2ccc(OC)cc2)ccc1-c1noc(-c2cc(OC)c(OC)c(OC)c2)n1` is 1.01 (inactive). Consider `CCOC1CS(=O)(=O)CC1OCC` (stereo not drawn), for which the fold change is 5.97 (active). Turning to `Cc1cc(C(=O)NCCCc2ccccc2)no1`, the fold change is 1.33 (inactive). Turning to `O=C(Nc1ccc2nc3n(c(=O)c2c1)CCCCC3)c1ccccc1Cl`, the fold change is 1.29 (inactive). On to `O=C(Nc1nc2ccc(S(=O)(=O)N3CCCC3)cc2s1)C1CCCO1` (stereo not drawn), for which the fold change was 0.92 (inactive). Turning to `COC(=O)C1=CN(Cc2ccc(OC)c(OC)c2)C=C(C(=O)OC)C1c1cccs1`, the fold change was 0.73 (inactive). For the molecule `Cn1c(-c2ccco2)nc2cc3ccccc3cc21`, the fold change was 6.6 (active). The figure for `CCSc1nnc(NC(=O)Cc2ccccc2OC)s1` is 1.18 (inactive). The figure for `COc1cc2c(cc1OC)CN(C(=O)c1cc(=O)c3ccccc3o1)CC2` is 0.82 (inactive); for `COc1ccc2[nH]c(=O)c(-c3noc(-c4ccc(F)cc4)n3)cc2c1` it is 1.09 (inactive).

With `CC(C)C1Nc2c(C(=O)O)cccc2C(Nc2ccccc2C(=O)O)C1(C)C` (stereo not drawn), the fold change is 1.41 (inactive). For `CC(=O)Nc1cc2ccc(OC(C)=O)cc2oc1=O`, the fold change is 1.34 (inactive).

As to `COc1ccc(-c2cc(C(=O)NCCCn3ccnc3)no2)cc1`, the fold change was 1.83 (inactive). With `O=c1oc(/C=C/c2ccccc2)nc2ccccc12`, the fold change is 4.63 (active). To `NS(=O)(=O)c1ccc(Nc2nc(-c3ccccc3)cs2)cc1` belongs 1.18 (inactive); to `O=C(Nc1nc(-c2ccncc2)cs1)C1COc2ccccc2O1` (stereo not drawn), 1.25 (inactive). `Cc1ccc(-n2c(C)cc(C(=O)CSc3nnc4ccccn34)c2C)cc1`: the fold change was 3.7 (active).

With `O=C(O)c1cccc(N=NN2CCCCCC2)c1`, the fold change was 5.59 (active). As to `CCOc1cc(NC(=O)CCl)c(OCC)cc1NC(C)=O`, the fold change is 2.72 (inactive).

As to `OCCC1CN(Cc2ccc3nsnc3c2)CCN1C1CCCCC1` (stereo not drawn), the fold change is 0.99 (inactive). Turning to `Cc1cccc(C(=O)N2CCCN(C(=O)c3cccc(C)c3)CC2)c1`, the fold change was 1.1 (inactive). Turning to `Cc1cc(C)c(OCCN2CC(C)OC(C)C2)c(Br)c1` (stereo not drawn), the fold change is 1.58 (inactive). `C=C1c2cc(CC)ccc2NC(=O)N1c1ccc(C)cc1`: the fold change was 1.19 (inactive). With `CC(C)(C)N(CC#CCC(O)(c1ccccc1)C1CCCC1)CCO` (stereo not drawn), the fold change is 1.15 (inactive). With `N#C/C=C\Oc1ccc(Cl)cc1N`, the fold change was 3.39 (active). For `Cc1cc(=O)n2[nH]c(-c3sccc3-n3c(C)ccc3C)cc2n1`, the fold change was 1.08 (inactive). As to `Cc1cccc(CSc2nnc(NC(=O)CSc3nnc(C)s3)s2)c1`, the fold change was 1.18 (inactive).

In the case of `COc1ccc(C(=O)Nc2ccc(S(=O)(=O)NC(C)C)cc2)cc1`, the fold change is 1.12 (inactive). Consider `COc1cccc(CN(C)CC(=O)Nc2ccccc2C(=O)Nc2ccccc2)c1`, for which the fold change is 0.95 (inactive).

For the molecule `COCCNC(=O)C(c1ccc(O)cc1)N(C(=O)CCC(=O)Nc1nccs1)c1ccc(C)cc1` (stereo not drawn), the fold change was 0.99 (inactive). Regarding `O=C(CN1C(=O)/C(=C/c2ccccc2F)Sc2ccccc21)NCc1cccnc1`, the fold change is 0.69 (inactive). For the molecule `CCc1ccc(-c2nn(-c3ccccc3)cc2CSC(=N)N)cc1`, the fold change was 6.66 (active).

Regarding `COc1cc(-c2nc(-c3ccncc3)no2)cc(OC)c1OC`, the fold change was 0.54 (inactive). As to `N/C(=N\OC(=O)c1ccc([N+](=O)[O-])cc1)c1ccccn1`, the fold change was 5.12 (active). To `CC(C)(C)C(=O)CN1C2=NCCN2c2ccccc21` belongs 1.09 (inactive).

With `CC1CCCN(CC(O)COc2ccc3c(c2)OCO3)C1` (stereo not drawn), the fold change was 1.2 (inactive). For `COc1ccc(NC(=O)Nc2ccc3nsnc3c2)cc1`, the fold change is 3.98 (active). As for `O=[N+]([O-])c1ccc(N2CCN(c3ccc(O)cc3)CC2)c(Cl)c1`, the fold change was 4.06 (active). On to `CCc1ccc(NC(=O)Cn2nc(C)c([N+](=O)[O-])c2C)cc1`, for which the fold change was 1.28 (inactive). Regarding `Cc1ccccc1NCC(=O)N/N=C\c1ccc([N+](=O)[O-])s1`, the fold change was 0.63 (inactive).

Take `O=C(Nc1cccn(Cc2ccccc2Cl)c1=O)NC1CCCCC1`: the fold change was 1.26 (inactive).

As to `Cc1nnc(SCC(=O)N2CCc3ccccc32)n1-c1ccccc1`, the fold change is 1 (inactive).

Regarding `CC1Cc2ccccc2N1S(=O)(=O)c1c(N)n(C)c(=O)n(C)c1=O` (stereo not drawn), the fold change is 1.07 (inactive).

Regarding `CC1(C)C2CC=C(/C=N/NC(=O)C3CC3)C1C2` (stereo not drawn), the fold change is 1.13 (inactive). Take `CC(=O)Nc1ccc(CN2CCN(Cc3ccc(F)c(F)c3)C(CCO)C2)cc1` (stereo not drawn): the fold change is 1.18 (inactive). With `O=C(/C=C/c1ccccc1)c1ccoc1`, the fold change was 0.94 (inactive). In the case of `C/[N+]([O-])=C\c1ccc([N+](=O)[O-])o1`, the fold change was 0.83 (inactive). As to `COc1ccccc1N1CC(O)=C(c2nc3ccccc3s2)C1=N`, the fold change is 0.59 (inactive). In the case of `CNC(=S)N1N=C(c2ccccc2)CC1c1ccc(Br)cc1` (stereo not drawn), the fold change is 1.3 (inactive). Consider `Cc1cccc(-n2c(C)cc(/C=N\NC(=O)c3cccs3)c2C)c1`, for which the fold change is 0.9 (inactive). As to `CC(C)(C)c1csc(NC2=NS(=O)(=O)c3ccccc32)n1`, the fold change was 3.56 (active). As for `O=C(NCc1cccnc1)c1cccc(-c2cc3ccccc3oc2=O)c1`, the fold change is 0.93 (inactive). As to `Cc1cccc(C)c1Nc1nnc(SCC(=O)Nc2sccc2C#N)s1`, the fold change is 1.08 (inactive). To `CC(NC(=O)Nc1ccc2c(c1)OCO2)c1ccncc1` (stereo not drawn) belongs 1.61 (inactive).

Regarding `O=C(Nc1ccc(F)cc1)N1CCN(c2ccc(F)cc2)CC1`, the fold change is 1.12 (inactive). For `CC(C(=O)O)n1cnc2sc3c(c2c1=O)CCCC3` (stereo not drawn), the fold change was 1.12 (inactive). `Cc1ccc(S(=O)(=O)N(CC(=O)NN=C2CCN(C)CC2)c2ccc(F)cc2)cc1`: the fold change was 0.83 (inactive). As to `COc1ccc(C2COC(=O)C2=N)c(NC(=O)c2ccccc2)c1` (stereo not drawn), the fold change was 1.02 (inactive). With `Cc1cc(NC(=O)CSc2nc3ccccc3n2CC(C)C)no1`, the fold change was 1.74 (inactive).

Consider `Cc1cc(C)c2nc(NC(=O)C3CCCO3)sc2c1` (stereo not drawn), for which the fold change was 6.22 (active).

For `O=C(Nc1ccccc1)c1ccccc1NC(=O)C(F)(F)F`, the fold change is 0.9 (inactive).
